# Assay results from PubChem BioAssay AID1159580 (chemical genetic matrix, 2015).
# Hit rate of the full screen: of about 5,500 compounds, about 2,000 (36%) were called active. Not shown: some 18% with an inconclusive outcome. Some of the results follow. Values without a mark were called inactive. Cut-off read from the data, not from the text of the source: active = normalized growth mostly below about 0.91 (no sharp cut-off); inconclusive = no clear call, values can overlap the other calls; inactive = mostly above about 0.92.
# Assay: chemical genetic growth profiling, strain panel (AID 1159580);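 note: tested at 20 µM; growth read once vehicle control cultures reached saturation at 30 °C; 1 = growth at the plate median or of vehicle wells; lower values mean less growth of the strain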
# Details: S. cerevisiae deletion strains, growth OD
# [1] = locus YAR019C, strain CDC15, active compounds read low
# [2] = locus YBL105C, strain PKC1, active compounds read low
# [3] = locus YBR135W, strain CKS1, active compounds read low
# [4] = locus YBR136W, strain MEC1, active compounds read low
# [5] = locus YBR160W, strain CDC28, active compounds read low
# [6] = locus YDL017W, strain CDC7, active compounds read low
# [7] = locus YDL028C, strain MPS1, active compounds read low
# [8] = locus YDL101C, strain DUN1, active compounds read low
# [9] = locus YDL108W, strain KIN28, active compounds read low
# [10] = locus YDL132W, strain cdc53, active compounds read low
# [11] = locus YDL214C, strain PRR2, active compounds read low
# [12] = locus YDR052C, strain DBF4, active compounds read low
# [13] = locus YDR054C, strain cdc34, active compounds read low
# [14] = locus YDR226W, strain ADK1, active compounds read low
# [15] = locus YDR477W, strain SNF1, active compounds read low
# [16] = locus YER123W, strain YCK3, active compounds read low
# [17] = locus YER133W, strain GLC7, active compounds read low
# [18] = locus YFL009W, strain cdc4, active compounds read low
# [19] = locus YFL029C, strain CAK1, active compounds read low
# [20] = locus YFR003C, strain YPI1, active compounds read low
# [21] = locus YFR019W, strain FAB1, active compounds read low
# [22] = locus YFR028C, strain CDC14, active compounds read low
# [23] = locus YGR040W, strain KSS1, active compounds read low
# [24] = locus YGR052W, strain FMP48, active compounds read low
# [25] = locus YGR092W, strain DBF2, active compounds read low
# [26] = locus YHR030C, strain SLT2, active compounds read low
# [27] = locus YHR079C, strain IRE1, active compounds read low
# [28] = locus YHR082C, strain KSP1, active compounds read low
# [29] = locus YHR205W, strain SCH9, active compounds read low
# [30] = locus YIL147C, strain SLN1, active compounds read low
# [31] = locus YJL095W, strain BCK1, active compounds read low
# [32] = locus YJL128C, strain PBS2, active compounds read low
# [33] = locus YJL157C, strain FAR1, active compounds read low
# [34] = locus YJR016C, strain ILV3, active compounds read low
# [35] = locus YJR066W, strain TOR1 (second series), active compounds read low
# [36] = locus YJR066W, strain TOR1, active compounds read low
# [37] = locus YKL048C, strain ELM1, active compounds read low
# [38] = locus YKL067W, strain YNK1, active compounds read low
# [39] = locus YKL101W, strain HSL1, active compounds read low
# [40] = locus YKL193C, strain SDS22, active compounds read low
# [41] = locus YKL203C, strain TOR2, active compounds read low
# [42] = locus YLR113W, strain HOG1, active compounds read low
# [43] = locus YLR133W, strain CKI1, active compounds read low
# [44] = locus YLR403W, strain SFP1, active compounds read low
# [45] = locus YML070W, strain DAK1, active compounds read low
# [46] = locus YMR001C, strain CDC5, active compounds read low
# [47] = locus YMR205C, strain PFK2 (second series), active compounds read low
# [48] = locus YMR277W, strain FCP1, active compounds read low
# [49] = locus YNL006W, strain LST8, active compounds read low
# [50] = locus YNL020C, strain ARK1, active compounds read low
# [51] = locus YNL161W, strain CBK1, active compounds read low
# [52] = locus YNL183C, strain NPR1, active compounds read low
# [53] = locus YNL207W, strain RIO2, active compounds read low
# [54] = locus YNL222W, strain SSU72, active compounds read low
# [55] = locus YNL307C, strain MCK1 (second series), active compounds read low
# [56] = locus YOL078W, strain AVO1, active compounds read low
# [57] = locus YOL136C, strain PFK27, active compounds read low
# [58] = locus YOR061W, strain CKA2, active compounds read low
# [59] = locus YOR119C, strain RIO1, active compounds read low
# [60] = locus YOR231W, strain MKK1, active compounds read low
# [61] = locus YOR329C, strain SCD5, active compounds read low
# [62] = locus YPL031C, strain PHO85, active compounds read low
# [63] = locus YPL153C, strain RAD53, active compounds read low
# [64] = locus YPL204W, strain HRR25, active compounds read low
# [65] = locus YPL209C, strain IPL1, active compounds read low
# [66] = locus YPL256C, strain CLN2, active compounds read low
# [67] = locus YPR025C, strain CCL1, active compounds read low
# [68] = locus YPR106W, strain ISR1, active compounds read low
# [69] = locus YPR111W, strain DBF20, active compounds read low
# [70] = strain NNK1, active compounds read low
# [71] = strain TSCII, active compounds read low
smiles,measurement,setting,value
O=C(NNc1ccc(Cl)cc1)c1ccc(F)cc1F,normalized growth,[1],0.937
same,normalized growth,[2],0.942
same,normalized growth,[3],0.952
same,normalized growth,[4],0.946
same,normalized growth,[5],0.942
same,normalized growth,[6],0.95
same,normalized growth,[7],0.959
same,normalized growth,[8],0.949
same,normalized growth,[9],0.959
same,normalized growth,[10],0.967
same,normalized growth,[11],0.701
same,normalized growth,[12],0.938
same,normalized growth,[13],0.949
same,normalized growth,[14],0.967
same,normalized growth,[15],0.701
same,normalized growth,[16],0.404 (active)
same,normalized growth,[17],0.755
same,normalized growth,[18],0.971
same,normalized growth,[19],0.944
same,normalized growth,[20],0.952
same,normalized growth,[21],0.547 (active)
same,normalized growth,[22],0.958
same,normalized growth,[23],0.718
same,normalized growth,[24],0.63
same,normalized growth,[25],0.345 (active)
same,normalized growth,[26],0.372 (active)
same,normalized growth,[27],0.747
same,normalized growth,[28],0.762
same,normalized growth,[29],0.663
same,normalized growth,[30],0.953
same,normalized growth,[31],0.271 (active)
same,normalized growth,[32],0.897
same,normalized growth,[33],0.736
same,normalized growth,[34],0.94
same,normalized growth,[35],0.606 (active)
same,normalized growth,[36],0.759
same,normalized growth,[37],0.747 (active)
same,normalized growth,[38],0.752
same,normalized growth,[39],0.784
same,normalized growth,[40],0.949
same,normalized growth,[41],0.855
same,normalized growth,[42],0.373 (active)
same,normalized growth,[43],0.701 (active)
same,normalized growth,[44],0.744
same,normalized growth,[45],0.54 (active)
same,normalized growth,[46],0.942
same,normalized growth,[47],0.826
same,normalized growth,[48],0.956
same,normalized growth,[49],0.968
same,normalized growth,[50],0.765
same,normalized growth,[51],0.947
same,normalized growth,[52],0.777
same,normalized growth,[53],0.946
same,normalized growth,[54],0.946
same,normalized growth,[55],0.451 (active)
same,normalized growth,[56],0.948
same,normalized growth,[57],0.616 (active)
same,normalized growth,[58],0.399 (active)
same,normalized growth,[59],0.796
same,normalized growth,[60],0.695
same,normalized growth,[61],0.95
same,normalized growth,[62],0.766
same,normalized growth,[63],0.696
same,normalized growth,[64],0.723
same,normalized growth,[65],0.941
same,normalized growth,[66],0.487 (active)
same,normalized growth,[67],0.947
same,normalized growth,[68],0.965
same,normalized growth,[69],0.974
same,normalized growth,[70],0.937
same,normalized growth,[71],0.947
Cc1ccc(N2C(=O)CSC2c2ccc(Cl)c(Cl)c2)cc1Cl (configuration not stated),normalized growth,[1],0.982
same,normalized growth,[2],0.974
same,normalized growth,[3],0.982
same,normalized growth,[4],0.976
same,normalized growth,[5],0.978
same,normalized growth,[6],0.975
same,normalized growth,[7],0.977
same,normalized growth,[8],0.97
same,normalized growth,[9],0.98
same,normalized growth,[10],0.982
same,normalized growth,[11],0.95
same,normalized growth,[12],0.98
same,normalized growth,[13],0.971
same,normalized growth,[14],0.973
same,normalized growth,[15],0.96
same,normalized growth,[16],0.956
same,normalized growth,[17],0.981
same,normalized growth,[18],0.977
same,normalized growth,[19],0.977
same,normalized growth,[20],0.973
same,normalized growth,[21],0.97
same,normalized growth,[22],0.988
same,normalized growth,[23],0.965
same,normalized growth,[24],1.01
same,normalized growth,[25],0.935
same,normalized growth,[26],0.808 (active)
same,normalized growth,[27],0.887
same,normalized growth,[28],1.07
same,normalized growth,[29],0.94
same,normalized growth,[30],0.981
same,normalized growth,[31],0.918
same,normalized growth,[32],0.922
same,normalized growth,[33],0.961
same,normalized growth,[34],0.988
same,normalized growth,[35],0.913
same,normalized growth,[36],0.995
same,normalized growth,[37],0.957
same,normalized growth,[38],0.959
same,normalized growth,[39],0.953
same,normalized growth,[40],0.977
same,normalized growth,[41],1.01
same,normalized growth,[42],0.791 (active)
same,normalized growth,[43],0.947
same,normalized growth,[44],0.95
same,normalized growth,[45],0.943
same,normalized growth,[46],0.975
same,normalized growth,[47],0.977
same,normalized growth,[48],0.981
same,normalized growth,[49],0.976
same,normalized growth,[50],0.933
same,normalized growth,[51],0.977
same,normalized growth,[52],0.994
same,normalized growth,[53],0.968
same,normalized growth,[54],0.988
same,normalized growth,[55],0.942
same,normalized growth,[56],0.982
same,normalized growth,[57],0.928
same,normalized growth,[58],0.953
same,normalized growth,[59],1.03
same,normalized growth,[60],0.937
same,normalized growth,[61],0.972
same,normalized growth,[62],0.957
same,normalized growth,[63],0.984
same,normalized growth,[64],0.933
same,normalized growth,[65],0.976
same,normalized growth,[66],0.826 (active)
same,normalized growth,[67],0.977
same,normalized growth,[68],0.971
same,normalized growth,[69],0.962
same,normalized growth,[70],0.959
same,normalized growth,[71],0.981
